Data as given in the supplement of paper PMC3545927.
Some of the results follow. No count for the full screen is at hand.

Target: furin, P09958
Assay: furin cleavage Z-score vs untreated control; higher = more cleavage, active = 3.5 or more, inactive = 1 or less, 8 variable residues between constant flanks
Method in brief: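 Magnetic beads held 8-mer peptides by the N-terminus, each fused to a cDNA oligonucleotide, and purified furin was added for 7.5, 15 or 30 min. Released DNA was sequenced after PCR adapter tagging. The cleavage Z-score is the log count relative to furin-free reactions, lowess-adjusted and divided by median absolute deviation.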
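Note: purified furin at 1:10 enzyme:substrate in 50 mM HEPES pH 7.5.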

furin, P09958, sequence (P09958 whole entry): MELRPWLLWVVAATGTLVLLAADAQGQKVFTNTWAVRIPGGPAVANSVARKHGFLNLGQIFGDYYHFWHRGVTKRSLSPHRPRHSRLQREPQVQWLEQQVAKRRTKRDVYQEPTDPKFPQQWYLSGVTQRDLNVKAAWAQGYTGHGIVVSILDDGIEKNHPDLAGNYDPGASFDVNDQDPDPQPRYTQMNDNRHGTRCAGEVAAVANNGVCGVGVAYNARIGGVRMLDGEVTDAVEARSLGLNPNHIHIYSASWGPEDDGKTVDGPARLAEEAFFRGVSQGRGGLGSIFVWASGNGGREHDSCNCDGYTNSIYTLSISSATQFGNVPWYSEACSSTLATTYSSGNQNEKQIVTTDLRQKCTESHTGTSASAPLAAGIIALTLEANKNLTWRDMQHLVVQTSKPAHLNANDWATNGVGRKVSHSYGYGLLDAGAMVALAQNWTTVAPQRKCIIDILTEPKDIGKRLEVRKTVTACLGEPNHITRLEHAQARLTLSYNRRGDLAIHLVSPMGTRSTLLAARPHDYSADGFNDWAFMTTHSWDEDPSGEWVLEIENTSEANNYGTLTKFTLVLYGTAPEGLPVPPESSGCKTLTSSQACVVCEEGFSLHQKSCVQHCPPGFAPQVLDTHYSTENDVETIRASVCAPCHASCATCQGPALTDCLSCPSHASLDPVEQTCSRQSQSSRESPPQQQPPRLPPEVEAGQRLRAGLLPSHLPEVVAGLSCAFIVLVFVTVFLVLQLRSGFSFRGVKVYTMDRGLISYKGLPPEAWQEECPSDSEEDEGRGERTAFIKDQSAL

Row | Sequence | furin cleavage Z-score (7.5 min) | furin cleavage Z-score (15 min) | furin cleavage Z-score (30 min)
1 | CADFERSRAFAGNASASA [FS-1845] | -0.875 (inactive) | -0.501 (inactive) | -0.616 (inactive)
2 | CARKKRMAKYAGNASASA [FS-2966] | 5.67 (active) | 7.97 (active) | 8.42 (active)
3 | CARKKRKIKEAGNASASA [FS-3191] | -0.575 (inactive) | -0.156 (inactive) | 2.36
4 | CARKKRLISYAGNASASA [FS-2965] | 0.348 (inactive) | 3.83 (active) | 6.5 (active)
5 | CARKKRKAAPAGNASASA [FS-2267] | 5.91 (active) | 5.87 (active) | 5.5 (active)
6 | CARFKRSAQFAGNASASA [FS-2663] | 9.02 (active) | 10 (active) | 9.39 (active)
7 | CARKKRKPEEAGNASASA [FS-3192] | 0.523 (inactive) | 1.22 | 1.86
8 | CARHWTTQGCAGNASASA [HC309] | 0.306 (inactive) | -0.845 (inactive) | 0.176 (inactive)
9 | CAMEECFQHLAGNASASA [HC26] | 0.765 (inactive) | 1.72 | 1.22
10 | CAILAGYGAGAGNASASA [HC1086] | -0.899 (inactive) | -0.697 (inactive) | -0.69 (inactive)
11 | CARKKRSEYYAGNASASA [FS-1957] | 5.84 (active) | 8.3 (active) | 8.52 (active)
12 | CARKKRSQTYAGNASASA [FS-1958] | 8.08 (active) | 10.2 (active) | 9.02 (active)
13 | CARKSRSPHNAGNASASA [FS-3224] | 7.07 (active) | 8.27 (active) | 8.28 (active)
14 | CARKSRPNASAGNASASA [FS-2981] | 0.905 (inactive) | -0.37 (inactive) | -0.749 (inactive)
15 | CARKKRQVPYAGNASASA [FS-2269] | 7.32 (active) | 7.2 (active) | 5.84 (active)
16 | CARKSRSKSKAGNASASA [FS-3195] | 1.71 | 0.576 (inactive) | 0.352 (inactive)

Row | Sequence | furin cleavage Z-score (7.5 min) | furin cleavage Z-score (15 min) | furin cleavage Z-score (30 min)
17 | CASVFLVGQLAGNASASA [HC302] | -1.01 (inactive) | 0.196 (inactive) | -1.15 (inactive)
18 | CAGDEVDGAGAGNASASA [CS5] | -1.72 (inactive) | -1.16 (inactive) | -2.65 (inactive)
19 | CATTTSSEPAAGNASASA [HC1343] | 0.91 (inactive) | 0.314 (inactive) | 0.501 (inactive)
20 | CAVVLCSMSYAGNASASA [HC2025] | -0.0785 (inactive) | 0.317 (inactive) | -1.45 (inactive)
21 | CAGSGKSTKVAGNASASA [HC777] | -0.846 (inactive) | -1.25 (inactive) | -0.383 (inactive)
22 | CATYGKFLADAGNASASA [HC808] | -0.371 (inactive) | 0.314 (inactive) | -0.318 (inactive)
23 | CAKLPLAVMGAGNASASA [HC1461] | -1.04 (inactive) | 0.392 (inactive) | -1.13 (inactive)
24 | CAKLGVPPLRAGNASASA [HC1616] | -0.0832 (inactive) | -1.53 (inactive) | 0.294 (inactive)
25 | CARKKRSAQNAGNASASA [FS-2036] | 11.7 (active) | 14 (active) | 8.93 (active)
26 | CARKKRISANAGNASASA [FS-1827] | 0.255 (inactive) | 0.21 (inactive) | -0.0863 (inactive)
27 | CAQKKRSAQYAGNASASA [FS-2878] | 0.0672 (inactive) | 0.984 (inactive) | 2.02
28 | CATREAFRRGAGNASASA [FS-883] | -0.796 (inactive) | -0.878 (inactive) | -1.14 (inactive)
29 | CALTARFRRGAGNASASA [FS-1374] | 10.8 (active) | 12 (active) | 9.56 (active)
30 | CARTGRQVLGAGNASASA [FS-3104] | 0.169 (inactive) | -0.821 (inactive) | -1.11 (inactive)
31 | CAIHARFRRGAGNASASA [FS-250] | 11.1 (active) | 12.1 (active) | 9.69 (active)
32 | CARTDRCRRGAGNASASA [FS-1483] | 7.57 (active) | 8.52 (active) | 8.04 (active)
